This passage reports z-score and composite z-score results from PubChem BioAssay.

The source made the active and inactive calls. Unless noted, how the calls were made is not given here.

A short description of assay [1]: A549 cell viability effects, profiling panel, calcein-AM fluorescence, 48 h, basal (AID 1162). Further: test concentration not given here. The conditions noted are these: higher = more signal.
A short description of assay [2]: adipocyte viability effects, profiling panel, cell-based, 3T3-L1 adipocytes, calcein-AM fluorescence, 48 h, basal (AID 1163). Further: test concentration not given here. Conditions: 3T3-L1 adipocytes viability, higher = more signal.
The nature of assay [3]: HepG2 cell viability effects, profiling panel, calcein-AM fluorescence, 48 h, basal (AID 1164). Further: test concentration not given here. Conditions: higher = more signal.
Assay [4] is described as follows: MM1S cell viability effects, profiling panel, calcein-AM fluorescence, 48 h, basal (AID 1165).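 Further: viability of MM1S multiple myeloma cells under basal unstimulated conditions; test concentration not given here.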 The conditions noted are these: higher = more signal.
Assay [5] is described as follows: basal RPMI8226 viability, no added stimulus, profiling panel, cell-based, calcein-AM fluorescence, 48 h, PK04 Diversity Set (AID 1166).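 Further: cells grown under basal conditions without added stimulus; test concentration not given here.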 Conditions: RPMI8226 myeloma viability, higher = more signal.
The nature of assay [6]: basal HepG2 mitochondrial membrane potential changes, profiling panel, cell-based, JC-1 fluorescence, 24 h, 100 nL compound (AID 1167). Further: test concentration not given here. The conditions noted are these: higher = more signal.
Assay [7] can be described thus: basal 3T3-L1 adipocyte mitochondrial potential changes, profiling panel, cell-based, JC-1 fluorescence, 3T3-L1 adipocytes, 24 h, 100 nL compound (AID 1168). Further: test concentration not given here. Conditions: JC-1 mitochondrial fluorescence, higher = more signal, called active from +8 up or from −8 down.
Assay [8] in a line: basal RPMI8226 mitochondrial membrane potential changes, profiling panel, cell-based, JC-1 fluorescence, 24 h, 100 nL compound (AID 1169). Further: test concentration not given here. The conditions noted are these: RPMI8226 myeloma, JC-1 mitochondrial potential fluorescence, higher = more signal.
The nature of assay [9]: basal MM1S mitochondrial membrane potential changes, profiling panel, cell-based, JC-1 fluorescence, 24 h, 100 nL compound (AID 1170). Further: test concentration not given here. Conditions: higher = more signal.
Assay [10] is described as follows: A549 lung cancer cell viability effects, profiling panel, resazurin fluorescence, 24 h, PK04 Diversity Set (AID 1171). Further: test concentration not given here. The conditions noted are these: higher = more signal, called active from +8 up or from −8 down.
Assay [11] in a line: HepG2 liver cancer cell viability effects, profiling panel, resazurin fluorescence, 24 h, PK04 Diversity Set (AID 1172). Further: test concentration not given here. The conditions noted are these: higher = more signal. On the technique in general: Alamar Blue is a resazurin reagent that responds to reducing activity.
The nature of assay [12]: basal S. cerevisiae growth modulation, no modifier, primary screen, OD600, strain BY4716, 24 h, basal condition (AID 1173). The conditions noted are these: OD600, 24 h, higher = more signal, called active from +8 up or from −8 down.
Assay [13] in a line: MM1S myeloma cell viability, profiling panel, resazurin fluorescence, basal, 24 h, PK04 Diversity Set (AID 1174). Further: test concentration not given here. Conditions: higher = more signal, called active from +8 up or from −8 down.
The target in assay [14] is Dihydroorotate dehydrogenase (quinone), mitochondrial (Plasmodium falciparum (isolate 3D7)) (UniProt Q08210). The experiment in a line: PfDHODH enzyme inhibitors, primary screen, biochemical, C-terminal His tag, absorbance 600 nm (AID 1175).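 Further: recombinant parasite enzyme with a five histidine tag at its C terminus; test concentration not given here.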 Conditions: DCIP absorbance 600 nm, higher = more signal, called active from +8 up or from −8 down.
Dihydroorotate dehydrogenase (quinone), mitochondrial (Plasmodium falciparum (isolate 3D7)), sequence (Q08210 whole entry, looked up): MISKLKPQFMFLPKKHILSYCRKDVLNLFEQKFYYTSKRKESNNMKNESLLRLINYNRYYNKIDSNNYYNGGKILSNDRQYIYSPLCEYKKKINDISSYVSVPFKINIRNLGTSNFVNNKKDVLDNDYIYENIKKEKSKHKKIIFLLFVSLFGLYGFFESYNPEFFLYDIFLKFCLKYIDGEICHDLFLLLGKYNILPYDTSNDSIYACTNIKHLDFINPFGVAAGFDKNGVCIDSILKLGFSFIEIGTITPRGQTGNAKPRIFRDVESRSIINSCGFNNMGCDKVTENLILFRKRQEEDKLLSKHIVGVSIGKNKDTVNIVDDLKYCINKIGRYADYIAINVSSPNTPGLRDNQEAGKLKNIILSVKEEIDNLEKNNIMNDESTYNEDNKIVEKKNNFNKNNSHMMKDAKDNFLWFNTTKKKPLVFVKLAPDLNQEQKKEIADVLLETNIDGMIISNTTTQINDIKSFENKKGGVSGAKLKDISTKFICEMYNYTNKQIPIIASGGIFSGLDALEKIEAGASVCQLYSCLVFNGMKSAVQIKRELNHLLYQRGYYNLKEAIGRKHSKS
The nature of assay [15]: P. aeruginosa biofilm formation inhibitors, primary screen, strain PAO1, LB-PBS medium, absorbance 600 nm (AID 1176). Further: test concentration not given here. The conditions noted are these: P. aeruginosa PAO1 growth/biofilm, A600, 12 h; higher = more signal.
Assay [16] in a line: S. cerevisiae RM11-1a growth modifiers, primary screen, strain RM11-1a, OD600, basal, 24 h (AID 1177).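 Further: cultures grown under basal conditions with no added stressor; test concentration not given here.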 The conditions noted are these: OD600, 24 h, higher = more signal, called active from +8 up or from −8 down.
A short description of assay [17]: E. coli acrAB mutant growth effects, primary screen, E. coli filamentation inducers, strain DRC39, OD650, 24 h (AID 1178).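 Further: growth measured as culture turbidity by optical density at 650 nm; test concentration not given here.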 The conditions noted are these: higher = more signal, called active from +8 up or from −8 down.
Assay [18] in a line: E. coli acrAB mutant growth effects, primary screen, E. coli filamentation inducers, strain DRC39, OD650, 48 h (AID 1179).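 Further: screen aims at cell division blockers that make cells filament.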 The conditions noted are these: E. coli DRC39 delta-acrAB growth, higher = more signal, called active from +8 up or from −8 down.
The nature of assay [19]: RPMI8226 myeloma cell viability, profiling panel, resazurin fluorescence, basal, 24 h, PK04 Diversity Set (AID 1180).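 Further: RPMI8826 multiple myeloma cell line at 5000 cells per well; test concentration not given here.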 Conditions: higher = more signal.
Assay [20] concerns the target E3 ubiquitin-protein ligase XIAP (Homo sapiens) (UniProt P98170). The experiment in a line: XIAP binders, primary screen, biophysical, small-molecule microarray, fluorescence 635 nm (AID 1181).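 Further: score merges 667 nm emission and signal to noise over triplicate slides.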 The conditions noted are these: small-molecule microarray binding, higher = more signal.

E3 ubiquitin-protein ligase XIAP (Homo sapiens), sequence (P98170 whole entry, looked up): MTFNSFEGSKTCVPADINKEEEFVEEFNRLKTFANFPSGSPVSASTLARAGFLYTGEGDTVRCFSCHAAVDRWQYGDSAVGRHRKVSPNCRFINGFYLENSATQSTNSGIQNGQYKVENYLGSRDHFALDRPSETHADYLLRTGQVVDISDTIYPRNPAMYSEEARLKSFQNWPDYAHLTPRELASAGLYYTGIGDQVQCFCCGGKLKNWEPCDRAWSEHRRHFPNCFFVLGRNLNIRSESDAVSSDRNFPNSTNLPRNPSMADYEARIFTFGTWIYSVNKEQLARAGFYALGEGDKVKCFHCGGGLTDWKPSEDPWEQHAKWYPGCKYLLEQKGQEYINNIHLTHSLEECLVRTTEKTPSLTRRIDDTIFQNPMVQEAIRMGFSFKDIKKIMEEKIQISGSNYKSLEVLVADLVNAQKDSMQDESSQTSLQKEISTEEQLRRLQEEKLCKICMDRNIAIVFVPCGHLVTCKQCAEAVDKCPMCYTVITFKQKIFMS

As for `C=CCNC(=O)[C@@H]1[C@H]2C(=O)O[C@H](c3ccccc3)[C@H](c3ccccc3)N2[C@H](c2ccc(O)cc2)[C@@]12C(=O)N(C(=O)OCCOC)c1ccc(C#CC3=CCCCC3)cc12`, the z-score in assay [1] is 0.145; in assay [2] it was 0.725; in [3], 0.423; in assay [4] it was -2.13; in [5], -3.66; in assay [6], -1.9. In addition, the z-score in assay [7] is 0.889 (inactive); in [8], -0.825; in assay [9], -0.627; in [10], -0.966 (inactive); in assay [11] it was -0.411; in assay [12], 0.0346 (inactive). Moreover, the z-score in assay [13] is -0.279 (inactive); in assay [15], 1.26 (inactive); in assay [16], 0.891 (inactive); in [17], -0.713 (inactive); in assay [18], -0.277 (inactive); in assay [19], -1.09. Moreover, the composite z-score in assay [14] was 0.235 (inactive); in assay [20], -0.0056.

For the compound `CS(=O)(=O)CCOC(=O)C1=CC(c2ccc(CO)cc2)=CC(C2CC2)N(Cc2sc3ccccc3c2Cl)C=C1C(=O)OCCS(C)(=O)=O` (stereo not given), the z-score in assay [1] was -0.852; in assay [2], -0.716; in assay [3] it was 0.0312; in assay [4] it was -3.29; in assay [5] it was -2.92; in assay [6], 0.424. For the same compound, the z-score in assay [7] is 0.662 (inactive); in assay [8], -0.943; in assay [9] it was -1.87; in [10], -1.05 (inactive); in [11], 0.315; in assay [12] it was -5.45 (inactive). Also, the z-score was -2.63 (inactive) in [13]; -0.563 (inactive) in assay [15]; 0.272 (inactive) in assay [16]; -3.53 (inactive) in assay [17]; -2.01 (inactive) in [18]; -1.85 in assay [19]. Also, the composite z-score in assay [14] is -1.26 (inactive); in assay [20] it was 0.0049.

Consider `O=C(NCCN1CCOCC1)[C@@H]1c2ccccc2C(=O)N(C2Cc3ccccc3C2)[C@H]1c1ccc(CO)cc1`, for which the z-score in assay [1] was 2.31; in assay [2], 1.58; in assay [3], 2.01; in [4], 0.578; in assay [5], 1.35; in [6], 4.03. The z-score in [7] is 0.894 (inactive); in assay [8] it was -0.647; in [9], 0.291; in [10], 0.326 (inactive); in assay [11], -0.174; in assay [12] it was -0.633 (inactive). Besides, the z-score was 0.886 (inactive) in assay [13]; 0.404 (inactive) in [15]; -1.44 (inactive) in assay [16]; 0.638 (inactive) in assay [17]; 1.07 (inactive) in assay [18]; 0.142 in assay [19]. Besides, the composite z-score in assay [14] was -1.79 (inactive); in assay [20], 0.164.

Consider `CC(=O)NCCCC[C@@H]1NC(=O)[C@@H]2C[C@H](C(=O)NCCCCCN)[C@H](c3ccc(O)cc3)N2C1=O`, for which the z-score in assay [1] was -0.185; in [2], 0.42; in assay [3], -0.512; in [4] it was -0.449; in assay [5], -0.131; in assay [6], 0.651. Further, the z-score is -0.00185 (inactive) in assay [7]; -0.673 in assay [8]; 0.774 in [9]; -1.42 (inactive) in assay [10]; -0.714 in assay [11]; -0.12 (inactive) in [12]. Moreover, the z-score in assay [13] was 0.707 (inactive); in assay [15], 0.0094 (inactive); in assay [16], -0.0659 (inactive); in assay [17] it was -0.139 (inactive); in assay [18], -0.515 (inactive); in assay [19], 0.0794. The composite z-score in [14] is 0.143 (inactive); in [20], 0.492.

Turning to `COCCOC(=O)N1C(=O)[C@@]2(c3cc(C#CC4=CCCCC4)ccc31)[C@H](c1ccccc1OCCO)N1[C@H](c3ccccc3)[C@H](c3ccccc3)OC(=O)[C@H]1[C@@H]2C(=O)N1CCN(c2ncccn2)CC1`, the z-score was -1.17 in assay [1]; 0.956 in assay [2]; 0.195 in assay [3]; -0.118 in [4]; -1.92 in assay [5]; 0.259 in assay [6]. Further, the z-score in [7] is 2.14 (inactive); in assay [8], -0.423; in [9], -1.19; in assay [10] it was 0.753 (inactive); in assay [11], 0.574; in assay [12] it was 0.456 (inactive). Besides, the z-score in assay [13] was 0.411 (inactive); in assay [15], 1.56 (inactive); in assay [16] it was 0.756 (inactive); in [17], 0.259 (inactive); in assay [18], -1.22 (inactive); in [19], 0.0816. The composite z-score in assay [14] was -0.184 (inactive); in assay [20], -0.124.

On to `CS(=O)(=O)CCOC(=O)C1=CC(CCCO)=CC(c2ccc(CN3CCCC3)cc2)N(Cc2sc3ccccc3c2Cl)C=C1C(=O)OCCS(C)(=O)=O` (stereo not given), for which the z-score in [1] is 0.389; in assay [2], 0.958; in [3] it was 0.888; in [4] it was -1.59; in assay [5] it was 0.16; in [6] it was 2.41. In addition, the z-score is 0.0187 (inactive) in assay [7]; -0.544 in assay [8]; -0.299 in [9]; 0.328 (inactive) in [10]; -0.518 in [11]; -2.76 (inactive) in [12]. The z-score was -0.0646 (inactive) in assay [13]; -0.259 (inactive) in assay [15]; 0.34 (inactive) in assay [16]; 0.285 (inactive) in assay [17]; 0.309 (inactive) in assay [18]; -0.0127 in [19]. In addition, the composite z-score was -0.449 (inactive) in [14] and -0.247 in [20].

With `C=CCNC(=O)[C@@H]1[C@H]2C(=O)O[C@H](c3ccccc3)[C@H](c3ccccc3)N2[C@H](c2ccccc2OCCO)[C@@]12C(=O)N(C(=O)OCCOC)c1ccc(C#CC3(O)CCCCCC3)cc12`, the z-score was -0.21 in [1]; 1.21 in assay [2]; -1.27 in assay [3]; -2.55 in [4]; -3.61 in [5]; -0.746 in [6]. Besides, the z-score in assay [7] is -0.389 (inactive); in assay [8], -0.816; in assay [9] it was -0.761; in assay [10], -0.628 (inactive); in assay [11], -0.405; in [12] it was 0.605 (inactive). In addition, the z-score in assay [13] was -2.57 (inactive); in assay [15] it was 2.12 (inactive); in assay [16], 0.766 (inactive); in assay [17] it was 0.0265 (inactive); in assay [18], -0.609 (inactive); in assay [19], -3.27. In addition, the composite z-score in [14] was -1.91 (inactive); in assay [20] it was 0.133.

Regarding `NCCCCCNC(=O)[C@@H]1C[C@@H]2C(=O)N[C@@H](CCCCN)C(=O)N2[C@@H]1c1ccc(O)cc1`, the z-score in assay [1] is -0.0858; in [2], -0.426; in assay [3], 0.131; in assay [4], -0.29; in assay [5] it was -0.0496; in [6] it was -0.573. Moreover, the z-score in assay [7] is 1.56 (inactive); in [8] it was -0.457; in assay [9] it was -1.14; in [10], 0.0497 (inactive); in [11] it was 0.983; in assay [12], 1.95 (inactive). Moreover, the z-score in assay [13] is 0.116 (inactive); in [15] it was 2.49 (inactive); in [16], 2.39 (inactive); in assay [17], -0.0253 (inactive); in assay [18] it was -0.14 (inactive); in [19], 0.249. Also, the composite z-score in [14] is 0.0173 (inactive); in assay [20], 0.554.

Consider `CCCCNC(=O)c1ccc(C#CC(C)(C)C)c(OC(C)=O)c1`, for which the z-score in assay [1] was 0.3; in assay [2], 1.75; in assay [3], -0.835; in assay [4], 0.13; in assay [5], -1.37; in [6], -0.75. For the same compound, the z-score in assay [7] is -0.103 (inactive); in [8], -0.284; in assay [9], -0.221; in [10], -0.654 (inactive); in assay [11], 0.111; in assay [12], -2.59 (inactive). The z-score in assay [13] was 0.611 (inactive); in assay [15] it was -0.517 (inactive); in [16], 0.516 (inactive); in assay [17], 1.27 (inactive); in [18], 0.256 (inactive); in assay [19], 0.116. Further, the results for the composite z-score in assay [14] and in assay [20] were -1.14 (inactive) and -0.283, respectively.
